Source: PubChem BioAssay
Only some compounds are listed: those with a hit (about 4.2% of all), similar ones and a draw of the others.
esBAF inh: SWI/SNF esBAF complex inhibition; mouse ES cells, Bmi1-luciferase knock-in reporter, 24 h; 100% = twice the neutral-well signal; reporter increase, % at 12.5 µM; hit rate 2% among 350,000; AID 602393; in the data active = activation above about 40%; inconclusive = no clear call, values can overlap the other calls;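 note: 0% = median of the plate's neutral control wells and 100% = double that signal; a rise in the Bmi1 reporter signal indicates esBAF inhibition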
DAX1 inh: DAX1 (NR0B1) inhibition, primary screen; hit rate 1.1% among 370,000; HEK293T StAR-luciferase reporter, SF-1/DAX-1 repression relief; inhibition, % at 6.8 µM;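 active = inhibition above the mean over all tested compounds plus 3 SD, cut at about 3.6% in these data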;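 note: 0% = DAX-1 cells with DMSO and 100% = cells lacking DAX-1 with DMSO; higher inhibition means more luminescence from relief of DAX-1 repression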
hgDAF-12 ag: agonists of H. glycines DAF-12 nuclear receptor | activation, % at 6.8 µM | hit rate 1.8% among 370,000 | HEK293 GAL4-hgDAF12 UAS-luciferase reporter, agonist luminescence; normalized to butyrate control;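 active = activation above a cutoff set at the mean of all screened compounds plus 3 SD, cut at about 10% in these data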;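 note: 0% = DMSO wells and 100% = sodium butyrate wells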
hcDAF12 agonist: H. contortus DAF-12 activation, primary screen | HEK293 hcDAF-12 lit1-tk-luc reporter, luminescence; 0% DMSO, 100% Δ7-dafachronic acid | activation, % at 6.8 µM | hit rate 1.4% among 370,000;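 active = activation above the mean of all tested compounds plus 3 SD, cut at about 5.5% in these data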;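 note: 100% = response to 3 µM Δ7-dafachronic acid high control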
ssDAF-12 act: activates DAF-12 receptor from parasite S. stercoralis. HEK293 ssDAF-12/GRIP1 lit1-tk-luc reporter, luminescence; % of 3 µM dafachronic acid response. activation, % at 6.8 µM. hit rate 1% among 370,000. AID 652126;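 active = activation above the mean over all tested compounds plus 3 SD, cut at about 0.9% in these data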;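 note: 0% = DMSO-only wells and 100% = 3 µM delta7-dafachronic acid wells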
Wnt bcat act: activates Wnt/beta-catenin signaling in a reporter cell assay; activation, % at 9.35 µM; hit rate 1.2% among 300,000; activator, plate reader; in the data active = activation above about 30%, passing the limit was not always enough; inconclusive = no clear call, values can overlap the other calls;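 note: 0% = neutral control wells and 100% = positive control wells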
DAX1 conf: NR0B1 (human) inhibition, confirmation; shares compounds with DAX1 inh; HEK293T StAR-promoter luciferase reporter, SF-1/DAX-1 repression; inhibition, % at 6.8 µM; hit rate 87% among 2,400; AID 652134;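 active = inhibition above the average of every tested compound plus 3 SD, cut at about 3.8% in these data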;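 note: 0% = DAX-1 cells with DMSO and 100% = no DAX-1 control cells with DMSO; active compounds raise luminescence by relieving repression of the StAR reporter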
Target sequence (P51843 whole entry, looked up): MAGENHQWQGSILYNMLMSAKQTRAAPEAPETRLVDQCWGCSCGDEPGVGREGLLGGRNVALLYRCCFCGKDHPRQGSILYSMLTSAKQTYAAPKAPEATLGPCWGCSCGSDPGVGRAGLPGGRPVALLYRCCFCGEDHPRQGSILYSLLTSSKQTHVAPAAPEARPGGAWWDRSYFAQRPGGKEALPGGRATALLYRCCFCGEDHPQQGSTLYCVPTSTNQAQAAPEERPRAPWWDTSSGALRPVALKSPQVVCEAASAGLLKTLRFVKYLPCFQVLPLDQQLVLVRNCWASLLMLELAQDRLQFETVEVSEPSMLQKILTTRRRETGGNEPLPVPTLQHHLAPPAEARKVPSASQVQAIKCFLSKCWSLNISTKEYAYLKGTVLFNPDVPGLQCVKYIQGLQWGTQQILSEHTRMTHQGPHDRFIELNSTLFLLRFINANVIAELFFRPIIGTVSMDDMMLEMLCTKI
SF1 mutant ctr: nonselective inhibitor or artifact in SF-1 mutant DAX1 counter-screen; HEK293 StAR-luciferase, SF-1 AF2 mutant, luminescence; inhibition, % at 6.8 µM; hit rate 78% among 2,400; shares compounds with DAX1 inh; AID 652136;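 active = inhibition above the mean of all tested compounds plus 3 SD, cut at about 3% in these data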;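 note: 0% = DAX-1 transfected cells with DMSO and 100% = cells without DAX-1 with DMSO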
LXRb hcDAF ctr: LXR-beta agonism as hcDAF-12 counter-screen; shares compounds with hcDAF12 agonist; HEK293 Gal4-LXR tk-luc reporter, luminescence, 24 h; normalized: DMSO 0%, positive control 100%; activation, % at 6.8 µM; 3,400 tested, under 10 active; AID 743027;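 active = mean percent activation of the reporter above a cutoff set as the average over tested compounds plus their standard deviation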
hcDAF12 ag: hcDAF-12 agonism, confirmation assay; shares compounds with hcDAF12 agonist; HEK293 hcDAF-12 lit1-tk-luc reporter, luminescence; % of Δ7-dafachronic acid response; activation, % at 6.8 µM; hit rate 61% among 3,400; AID 743032;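 active = mean activation across triplicate tests above the threshold derived from the earlier primary screen, cut at about 5.5% in these data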;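 note: 0% = DMSO only wells and 100% = 3 µM Δ7-dafachronic acid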
hgDAF12 ag: confirmation of H. glycines DAF-12 agonists | HEK293 GAL4-hgDAF12 luciferase reporter, agonist mode; percent of butyrate response | shares compounds with hgDAF-12 ag | activation, % at 6.8 µM | hit rate 80% among 3,300;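 active = mean activation over triplicate wells above the hit cutoff derived from the earlier primary screen, cut at about 11% in these data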;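 note: 0% = DMSO low control and 100% = 2 mM sodium butyrate high control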
LXRb DAF12 ctr: LXR-beta agonism as DAF-12 counter-screen. HEK293 Gal4-LXR luciferase reporter, 24 h. 3,300 tested, under 10 active. activation, % at 6.8 µM. AID 743051. shares compounds with hgDAF-12 ag;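 active = mean activation of the triplicate above a set limit carried over from the primary screen, none filed active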
* marks the source's active call; other numbers are inactive results; ? = inconclusive; . = no result given.

SMILES | esBAF inh | DAX1 inh | hgDAF-12 ag | hcDAF12 agonist | ssDAF-12 act | Wnt bcat act | DAX1 conf | SF1 mutant ctr | LXRb hcDAF ctr | hcDAF12 ag | hgDAF12 ag | LXRb DAF12 ctr
N#C[C@@H]1[C@H](c2ccc(C#Cc3cccc(F)c3)cc2)[C@@H](CO)N1C(=O)C1CCC1 | -66.2 | . | . | . | . | . | . | . | . | . | . | .
CCNC(=O)[C@@H]1[C@@H](CO)[C@@H]2Cn3c(ccc(C4=CCCCC4)c3=O)[C@@H]2N1C(=O)CC1CC1 | 0.4 | . | . | . | . | . | . | . | . | . | . | .
CCOC(=O)N1CCC(NC(=O)c2ccc3c(Cl)c4c(nc3c2)CCCC4)CC1 | 11.4 | -0.8 | -1.5 | -0.4 | -1.2 | -4.5 | . | . | . | . | . | .
c1ccc2sc(NN=C3CCCCCC3)nc2c1 | . | 5.2* | 13.4* | 12.4* | 0.8 | . | 5.4* | 0.8 | 1.8 | 10.8* | 6.1 | 0.8
COC(=O)C1C(=O)c2c([nH]c(C(=O)OC3CCCC3C)c2C)CC1C (configuration not stated) | 73.5* | 4.7* | 18.2* | 0.8 | 0.6 | 26.3 | 5.5* | 3.3* | . | . | 10.5* | 0.7
NC(=O)C1CCN(C(=O)COc2ccc3ccccc3c2Br)CC1 | . | 0.2 | -1.6 | -2.8 | -1.0 | 0.8 | . | . | . | . | . | .
O=C(Nc1ccncc1)c1cc2ccccc2cc1O | 52.9* | 6.2* | 12.4* | 6.7* | -0.3 | 46.9* | 7.3* | 5.8* | 0.9 | 6.3* | . | .
CC(C)Oc1cc(O)c2c(=O)c(-c3ccc(O)cc3)coc2c1 | 1.8 | 5.3* | 26.0* | 7.6* | 0.1 | 8.1 | 11.3* | 5.7* | 1.1 | 4.6 | 20.1* | 1.0
C[C@@H]1CN([C@H](C)CO)C(=O)c2cccc(NC(=O)c3ccc(-c4nccs4)cc3)c2O[C@H]1CN(C)Cc1ccc(C(F)(F)F)cc1 | 16.3 | . | . | . | . | . | . | . | . | . | . | .
C[C@@H]1CCCCO[C@H](CN(C)C)[C@H](C)CN([C@H](C)CO)C(=O)c2cc(NC(=O)NC3CCCCC3)ccc2O1 | -3.5 | . | . | . | . | . | . | . | . | . | . | .
C[C@@H]1CN([C@@H](C)CO)C(=O)Cc2cc(NC(=O)c3ccncc3)ccc2O[C@H]1CN(C)Cc1ccncc1 | -3.2 | . | . | . | . | . | . | . | . | . | . | .
O=c1[nH]c(NNC(=S)NCc2ccccc2)nc2c1C1(CCCCC1)Cc1ccccc1-2 | -7.1 | -0.2 | 2.3 | -1.1 | -0.6 | . | . | . | . | . | . | .
COc1ccc2cc3cc(C(=O)NC4CC4)sc3nc2c1 | -57.4 | 15.2* | 24.0* | 18.2* | 0.3 | 25.3 | 14.2* | 4.2* | 1.9 | 8.7* | 16.5* | 0.9
O=C(C[C@@H]1CC[C@H](NS(=O)(=O)c2cccc(F)c2)[C@H](CO)O1)NCc1ccc2c(c1)OCO2 | 4.4 | . | . | . | . | . | . | . | . | . | . | .
O=C(C[C@@H]1CC[C@@H]2[C@H](COC[C@@H](O)CN2C(=O)c2cccnc2)O1)NCc1ccc(Cl)cc1 | 1.0 | . | . | . | . | . | . | . | . | . | . | .
c1ccc2oc(-c3csc(NCC4CCCO4)n3)cc2c1 (configuration not stated) | . | 10.1* | 14.9* | 4.0 | 1.1* | -0.8 | 12.2* | 7.0* | . | . | 15.1* | 0.9
COc1ccc(NC(=O)Nc2ccc3c(c2)CC(=O)N([C@@H](C)CO)C[C@@H](C)[C@@H](CN(C)S(=O)(=O)c2cn(C)cn2)O3)cc1 | 2.0 | . | . | . | . | . | . | . | . | . | . | .
CC(C)NC(=O)Nc1ccc2c(c1)CC(=O)N([C@@H](C)CO)C[C@H](C)[C@H](CN(C)C(=O)NC(C)C)O2 | -0.2 | . | . | . | . | . | . | . | . | . | . | .
COc1ccc(NC(=O)Nc2ccc3c(c2)C(=O)N([C@@H](C)CO)C[C@H](C)[C@H](CN(C)Cc2ccc4c(c2)OCO4)OCCCC[C@H](C)O3)cc1 | 0.9 | . | . | . | . | . | . | . | . | . | . | .
COc1ccc(OCc2cc(C(=O)N3CCOCC3)no2)c(Cl)c1 | 36.9 | 7.4* | 13.3* | 3.0 | -0.1 | 33.9* | 9.8* | 7.5* | . | . | 14.9* | 0.7
c1csc(-c2cn3ccc4ccccc4c3n2)c1 | 72.2* | 4.8* | 16.8* | 14.3* | 2.5* | 23.2 | 8.3* | 5.4* | 1.3 | 14.7* | 17.8* | 1.1
Cc1ccc2nc(-c3ccc(F)cc3)c(CC3CCCCC3)n2c1 | . | 6.6* | 13.9* | 9.7* | 1.5* | 18.1 | 3.3 | 5.0* | 0.1 | 4.6 | 9.9 | 0.3
Fc1ccc2nc(N3CCCC3)sc2c1 | ? | 5.2* | 28.1* | 4.8 | -0.8 | -0.3 | 7.9* | 5.0* | . | . | 15.1* | 0.9
CCCN1[C@@H]2c3ccc(C4=CCCC4)c(=O)n3C[C@@H]2[C@@H](CO)[C@@H]1C(=O)NC1Cc2ccccc2C1 | 5.8 | . | . | . | . | . | . | . | . | . | . | .
CC(=O)c1cccc(Nc2nc(-c3ccccc3)cs2)c1 | 7.4 | 9.7* | 20.6* | 9.8* | 1.0* | 20.8 | 11.0* | 7.0* | 1.7 | 5.4 | 18.5* | 1.0
SMILES | esBAF inh | DAX1 inh | hgDAF-12 ag | hcDAF12 agonist | ssDAF-12 act | Wnt bcat act | DAX1 conf | SF1 mutant ctr | LXRb hcDAF ctr | hcDAF12 ag | hgDAF12 ag | LXRb DAF12 ctr
COc1ccccc1C(=O)NNC(=O)c1cccc(Cl)c1 | . | 5.6* | 17.1* | 13.2* | 0.7 | 23.7 | 14.0* | 7.9* | 1.0 | 7.5* | 16.5* | 0.7
C[C@@H]1CN([C@H](C)CO)C(=O)Cc2cc(NC(=O)Cc3ccccc3)ccc2O[C@H]1CN(C)C(=O)Nc1cccc2ccccc12 | -2.8 | . | . | . | . | . | . | . | . | . | . | .
COc1ccc(NC(=O)c2ccc(NC(=O)c3ccncc3)cc2)cc1 | -1.6 | 0.0 | 0.6 | 1.1 | -1.4 | -2.3 | . | . | . | . | . | .
O=C(NCC[C@H]1CC[C@@H](NS(=O)(=O)c2cccc(F)c2)[C@H](CO)O1)C1CC1 | -1.5 | . | . | . | . | . | . | . | . | . | . | .
O=C1C(C=Nc2ccc(F)cc2)=C(O)c2ccccc21 | 9.1 | 5.3* | 22.1* | 8.9* | 0.7 | 11.0 | 19.2* | 8.7* | 1.8 | 9.5* | 20.4* | 0.9
CCc1cc(C(=O)Nc2ncccc2O)sc1C | . | 20.2* | 20.0* | 6.4* | 0.6 | 36.5* | 21.4* | 9.0* | . | . | 24.6* | 0.8
O=C(CSc1nnc(-c2csc3c2CCCC3)o1)Nc1ccccc1 | -44.4 | 10.4* | 17.7* | 14.3* | 2.1* | -2.6 | 19.1* | 7.2* | 2.2 | 18.9* | 16.0* | 1.2
N#C/C(=N\Nc1ccccc1[N+](=O)[O-])C(=N)N1CCCCC1 | 51.0* | 8.0* | 13.6* | 7.9* | 1.0* | 54.2* | 14.2* | 8.1* | 1.5 | 8.6* | 17.7* | 0.7
CO[C@H]1CN(C)C(=O)c2cc(NC(C)=O)ccc2OC[C@H](C)N(S(=O)(=O)c2cn(C)cn2)C[C@@H]1C | 3.5 | . | . | . | . | . | . | . | . | . | . | .
Cc1ccnc(N2C(=O)c3ccccc3C2O)c1 (configuration not stated) | -14.6 | 7.1* | 16.2* | 6.7* | 0.4 | 22.7 | 11.0* | 7.4* | 1.0 | 3.4 | 16.5* | 0.8
